These results are taken from ChEMBL document CHEMBL1157539, “Thousands of chemical starting points for antimalarial lead identification” (Nature, 2010).

In the assay the test system is Plasmodium falciparum. As to the kind of experiment: GSK_TCMDC: Inhibition of Plasmodium falciparum Dd2 in whole red blood cells, using parasite LDH activity as an index of growth. Test compounds present at 2uM. It is filed as functional.
Molecule `O=C(Nc1cccc(CN2CCCN(Cc3ccccc3)CC2)c1)c1cc2ccccc2s1.O=C(O)C(F)(F)F` returned an Inhibition of 28%.
As to `CCCCCn1c(Sc2ccc(C#N)c([N+](=O)[O-])c2)nnc1-c1cccc(Cl)c1`, the Inhibition is reported as 75%.
For `Cl.N#Cc1ccc2c(c1)CN(CCC1CCC(NC(=O)c3cc4cnccc4[nH]3)CC1)CC2` (stereo unspecified) the value was 28%.
As to `O=C(Cn1c(SCc2cccc(F)c2F)cc(=O)c2ccccc21)N(CCCn1ccnc1)Cc1ccc(-c2ccc(C(F)(F)F)cc2)cc1`, the Inhibition is 99%.
For `CCCCCN(C(=O)Nc1cc(C(F)(F)F)cc(C(F)(F)F)c1)C(C)c1nc2ccccc2c(=O)n1CC` (stereo unspecified) the value was 100%.
For `CCN(CC)CCCC(C)N/C(=N\c1ccccc1Br)Nc1ccc(C#N)cc1O` (stereo unspecified) the value was 0%.
With `Br.CC1(C)NC(N)=NC(=N)N1OCCCCCCOc1ccc(Cl)c2ccccc12`, the Inhibition worked out at 94%.
For `COc1ccc(CNCc2ccc(-c3ccc(-c4nc5cccc(C)c5[nH]4)cc3)cc2)cc1.O=C(O)C(F)(F)F` the value was 97%; for `CCCc1nc2c(N3CCCN(C(=O)NC4CCCCC4)CC3)cccc2n1Cc1ccccn1`, 10%.
Turning to `c1cncc(-c2cc(N3CCCCC3)nc(-c3ccncc3)n2)c1`, the Inhibition is 46%.
For `O=C(NC1CCN(Cc2ccccc2O)C1)c1ccc(Cl)c(Cl)c1.O=C(O)C(F)(F)F` (stereo unspecified) the value was 62%; for `CC(=O)Nc1ccc(CN2CCN(C(c3ccc(F)cc3)c3ccc(F)cc3)CC2)cc1`, 79%; for `CCCCC1=CC2C(=O)C(C(=O)OC)=CN=C2C=C1OCc1ccccc1` (stereo unspecified), 98%.
Turning to `Cc1cccc2nc(-c3cccc(-c4cccc(C(=O)N5CCCCC5CN5CCC(O)C5)c4)c3)[nH]c12` (stereo unspecified), the Inhibition amounted to 71%.
Under `C=C[C@H]1CN(CCCCCCC)CC[C@H]1C[C@@H](Cc1ccnc2ccc(OC)cc12)OC(=O)[C@](OC)(c1ccccc1)C(F)(F)F` stands 96%; under `Cc1cc(N2CCCCC2)nc2ccc(NC(=O)c3cncc(Br)c3)cc12`, 86%.
The molecule `COc1ccc2c(c1)S(=O)(=O)N=C(N1CCCC1c1ccc(Cl)c(Cl)c1)N2C.O=C(O)C(F)(F)F` (stereo unspecified) came in with an Inhibition of 19%.
For `COc1cc2c(C3CCN(CC4CCN(C(=O)/C=C/c5ccc(Cl)c(Cl)c5)CC4)CC3)c[nH]c2cn1` the value was 88%.
In the case of `O=C(Nc1cccc(-c2ccc(CN3CCCC3)cc2)c1)c1ccc(Cl)cc1.O=C(O)C(F)(F)F`, the Inhibition was 47%.
`CC(C)c1ccc(NC(=O)c2ccc(CN3CCCN(CC4CCCCC4)CC3)cc2)cc1.O=C(O)C(F)(F)F` showed an Inhibition of 34%.
For `CC(=O)Nc1cccc(C(=O)Nc2cccc(-c3cccc(-c4nc5ccccc5[nH]4)c3)c2)c1` the value was 66%; for `CCCCc1ccc(C(=O)NC2CCN(C[C@H](O)c3ccnc4ccc(OC)cc34)CC2)cc1`, 22%; for `COc1ccc2ncc(F)c(CCN3C[C@H](CNCc4cc(F)c5c(c4)NC(=O)CO5)[C@H](O)C3)c2n1.Cl`, 23%.
Under `Clc1ccccc1/C=C/c1cncnc1Nc1ccc2[nH]c(Cc3ccccc3)nc2c1` stands 26%; under `OCC(c1ccccc1)n1c(COc2ccc(Cl)cc2)nc2c(OCCCN3CCCCC3)cccc21` (stereo unspecified), 68%.
For `O=C(O)C(F)(F)F.O=C1CCCN1CCCNCc1cccc(-c2cccc(-c3nc4cc(C(F)(F)F)ccc4[nH]3)c2)c1`, the Inhibition was 90%.
`Cl.O=c1cc(NCCCNCc2ccc(Cl)c(Cl)c2)[nH]c2ccc(Cl)cc12` had an Inhibition of 54%.
Turning to `CCCOc1cccc(C(=O)N[C@@H](Cc2ccccc2)[C@H](O)CNCc2ccccc2OC)c1`, the Inhibition is 61%.
For `COc1cccc(C(NC(=O)c2ccccc2)c2ccc3cccnc3c2O)c1` (stereo unspecified) the value was 41%; for `COc1ccc(COc2cc(NCCCN)nc3ccccc23)cc1`, 5%; for `CC[C@H](C)CNC(=O)c1cncc(-c2cccc(CN(C)C3CCN(C)CC3)c2)c1.O=C(O)C(F)(F)F`, 59%.
Under `O=c1ccc(CNc2nc(NCCc3ccccc3)nc3cc(Cl)ccc23)c[nH]1` stands 78%.
For `COc1cccc(-c2ccc3ccnc(N)c3c2)c1.O=C(O)C(F)(F)F` the value was 93%; for `Cl.O=C(O[C@H]1CN[C@H](C#Cc2cc3ncnc(Nc4ccc5c(ccn5S(=O)(=O)c5cccs5)c4)c3s2)C1)N1CCOCC1`, 48%; for `O=C(CC(=O)C(F)(F)F)c1ccccc1[N+](=O)[O-]`, 95%.
As for `Cc1ccc2c(=O)cc(CCc3cccc(F)c3F)n(CC(=O)N(Cc3ccc(-c4ccc(C(F)(F)F)cc4)cc3)C3CCN(C(C)C)CC3)c2n1.O=C(O)C(O)C(O)C(=O)O`, the Inhibition came to 49%.

For orientation: Inhibition means the change of the read-out against control, counted positive when it falls.
